SMILES strings stand for the structures. In all, about 16,000 compounds went through this assay and about 5,100 (32%) were called active. Inconclusive results (about 25%) are left out. The call rests on the fitted dose curve; in most records, active means well fitted curve in the direction sought with a large enough effect; inconclusive means small, poorly fitted or top-dose-only effect, or effect the other way; inactive means no such curve, though single readings can be large or run the other way. The list shows a part of the results. The source holds several records for some structures; these can differ, active in one and inactive in another.

In general, AC50 refers to the concentration giving half of the maximal activity seen.
On the % scale 0 is the no-effect control and ±100 the full control effect.

The target of this assay is Cytochrome P450 3A4 (Homo sapiens) (UniProt P08684). The experiment in a line: Cytochrome panel assay with activity outcomes. The note with it: recombinant CYP, pro-luciferin dealkylation, luminescence, p450-cyp3a4; series mostly up to 57.1 µM; activity, negative = inhibition: at the top concentration.
Sequence of Cytochrome P450 3A4 (Homo sapiens) (P08684 whole entry, looked up): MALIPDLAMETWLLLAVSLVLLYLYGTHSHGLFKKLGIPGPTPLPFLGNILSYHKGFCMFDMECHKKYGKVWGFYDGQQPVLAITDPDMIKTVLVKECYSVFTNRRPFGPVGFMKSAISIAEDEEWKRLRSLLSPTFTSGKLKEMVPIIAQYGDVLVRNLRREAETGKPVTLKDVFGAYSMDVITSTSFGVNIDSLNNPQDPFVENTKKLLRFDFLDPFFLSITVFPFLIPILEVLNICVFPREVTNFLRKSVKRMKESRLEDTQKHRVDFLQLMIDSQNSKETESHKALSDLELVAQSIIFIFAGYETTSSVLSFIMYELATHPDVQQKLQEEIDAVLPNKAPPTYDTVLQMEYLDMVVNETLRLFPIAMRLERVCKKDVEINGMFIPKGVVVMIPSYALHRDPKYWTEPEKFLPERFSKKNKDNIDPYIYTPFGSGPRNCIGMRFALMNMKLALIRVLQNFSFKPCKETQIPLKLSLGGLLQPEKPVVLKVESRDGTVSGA
Regarding `c1cncc(CNCCN2CCNCC2)c1`, the “activity, negative = inhibition” value was -5.07% [at 11.4 µM] (inactive). Take `Fc1ccccc1CCNCc1cccc(Cl)c1Cl`: the AC50 is 0.631 µM (active). As to `C[C@@H]1O[C@H](O[C@@H]2C[C@@H](O)[C@]3(CO)[C@H]4[C@H](O)C[C@]5(C)[C@@H](C6=CC(=O)OC6)CC[C@@]5(O)[C@@H]4CC[C@]3(O)C2)[C@@H](O)[C@H](O)[C@H]1O`, the “activity, negative = inhibition” value is -7.96% (inactive). The same measure, in the same setting: the value for `Clc1cc(I)cc(Cl)c1NC1=NCCN1` was “inactive”; that for `NC(N)=NC(=O)c1nc(Cl)c(N)nc1N` was “inactive”. As to `CC(=O)OCC1=C(C(=O)[O-])N2C(=O)[C@@H](NC(=O)CCC[C@@H](N)C(=O)[O-])[C@@H]2SC1.[Zn+2]`, the “activity, negative = inhibition” value was 2.83% (inactive).

`O=C1Nc2ccc(I)cc2/C1=C/c1cc(Br)c(O)c(Br)c1`: the AC50 was 5.01 µM (active).

Regarding `O=c1[nH]c(=O)n(CCC2=CCCCC2)c(O)c1C=Nc1cccc(F)c1`, the “activity, negative = inhibition” value was 4.91% (inactive). Regarding `O=[N+]([O-])c1cc(O)c(O)c([N+](=O)[O-])c1`, the “activity, negative = inhibition” value was -20.1% (inactive).

Take `C[C@H]1C(=O)O[C@@H]2CCN3CC=C(COC(=O)[C@@](C)(O)[C@@]1(C)O)[C@H]23`: the “activity, negative = inhibition” value was -3.99% [at 25.6 µM] (inactive). As for `Cc1cc(C)nc(NC2=NCCS2)n1`, the “activity, negative = inhibition” value was -3.88% (inactive).

Turning to `COC(=O)[C@@]1(Cc2ccc(F)cc2)[C@H]2c3cc(C(=O)N(C)C)[nH]c3C[C@H]2CN1C(=O)c1ccccc1`, the AC50 is 0.631 µM (active). As to `Cc1sc2c(c1C)C(c1ccc(C(C)(C)C)cc1)=NCC(=O)N2CC(=O)Nc1nccs1`, the concentration at half-maximal activity (AC50) was 7.94 µM (active).

Regarding `CC[C@]1([C@H]2O[C@@H]([C@@H]3O[C@](O)(CO)[C@@H](C)C[C@H]3C)C[C@H]2C)CC[C@@H]([C@]2(C)CC[C@@]3(C[C@@H](O)[C@@H](C)[C@@H]([C@H](C)[C@H](OC)[C@H](C)C(=O)O)O3)O2)O1`, the “activity, negative = inhibition” value was -4.62% [at 25.6 µM] (inactive). Regarding `Nc1ccc(S(=O)(=O)c2ccc(NCN3C(=O)NC(=O)C(=O)C3=O)cc2)cc1`, the AC50 was 2 µM (active). Consider `Cn1c(O)c(C(c2ccccn2)c2c(O)n(C)c(=S)n(C)c2=O)c(=O)n(C)c1=S`, for which the AC50 is 0.794 µM (active).

On to `CC(C)CN1CCCC2(CCN(C(=O)c3ccncc3)CC2)C1`, for which the AC50 was 12.6 µM (active).

For `COc1ccc2[nH]cc(C3=CCNCC3)c2c1`, the AC50 was 1.26 µM (active). With `CCCN1CCC[C@H](c2cccc(C#N)c2)C1`, the “activity, negative = inhibition” value was -3.09% (inactive). The same measure, in the same setting: the value for `C[C@@]12CC[C@H](O[C@@H]3O[C@H](CO)[C@@H](O)[C@H](O)[C@@H]3O)C[C@@H]1CC[C@H]1[C@H]2CC[C@@]2(C)[C@@H](C3=CCOC3=O)CC[C@]12O` was 0.209% [at 11.4 µM] (inactive). Consider `CC[C@@]1(O)C(=O)OCc2c1cc1n(c2=O)Cc2cc3ccccc3nc2-1`, for which the AC50 is 6.31 µM (active) and inactive. With `C[C@]1(C(=O)O)[C@@H]2CC[C@@H](O2)[C@@]1(C)C(=O)O`, the “activity, negative = inhibition” value is -4.96% (inactive). On to `C(#CCN1CCCC1)CN1CCCC1`, for which the activity, negative = inhibition is -0.507% [at 25.6 µM] (inactive). As for `NC(N)=NN=Cc1c(Cl)cccc1Cl`, the “activity, negative = inhibition” value is -25.5% (inactive). As to `C[N+]1(C)[C@@H]2CC[C@H]1CC(OC(=O)c1c[nH]c3ccccc13)C2` (stereo partly drawn), the AC50 is 7.94 µM (active). For `Cc1ccc(S(=O)ON2CCC(C(=O)O)(c3ccccc3)CC2)cc1` (stereo not drawn), the “activity, negative = inhibition” value was -0.254% [at 11.4 µM] (inactive).

Regarding `C=CCn1c(O)c(C(C)=NCCCN2CCOCC2)c(=O)[nH]c1=O`, the “activity, negative = inhibition” value was 23.7% (inactive).

Turning to `c1cc2cc(c1)C[n+]1ccc(c3ccccc31)NCc1ccc(cc1)CNc1cc[n+](c3ccccc13)C2`, the “activity, negative = inhibition” value is 11.2% (inactive). On the same count and under the same terms, for `CCCN1CCC[C@H](c2cccc(O)c2)C1` the value was “inactive”; for `CC(C)CCC[C@@H](C)[C@@H]1CC[C@@H]2[C@H]3CC[C@H]4C[C@@H](N)CC[C@@]4(C)[C@@H]3CC[C@]21C`, 0.227% [at 11.4 µM] (inactive). On to `CCSCC[C@H](N)C(=O)O`, for which the activity, negative = inhibition is 5.54% [at 11.4 µM] (inactive). Same read-out and setting: the value for `COc1cc(/C=N/NC(=O)CN2CC(c3ccccc3)CC2=O)ccc1OC(=O)N(C)C` (stereo not drawn) was “inactive”. Turning to `Cn1ccnc1`, the “activity, negative = inhibition” value was 4.6% (inactive). On the same count and under the same terms, for `C[N+](C)(C)CCO` the value was 10% (inactive). Take `CC(C)[C@]1(O)[C@@H](OC(=O)c2ccc[nH]2)[C@]2(O)[C@@]3(C)C[C@@]4(O)O[C@@]5([C@H](O)[C@@H](C)CC[C@]35O)[C@]2(O)[C@]41C`: the activity, negative = inhibition is -24.6% [at 11.4 µM] (inactive). Still for that read-out and setting: the value for `Cn1c[n+](C)cc1C(O)c1ccccc1` (stereo not drawn) was 1.92% [at 2.29 µM] (inactive); that for `O=C(O)Cc1ccc([N+](=O)[O-])cc1[N+](=O)[O-]` was -8.12% [at 11.4 µM] (inactive). Take `Cn1c(=O)c2[nH]cnc2n(C)c1=O.[CH2-][C@H](Cc1cccc2cc(C(=O)O)c(=O)oc12)OC.[Hg].[OH-]`: the “activity, negative = inhibition” value is 12.4% [at 11.4 µM] (inactive). For the compound `Ic1cncc(OC[C@@H]2CCN2)c1`, the “activity, negative = inhibition” value was -28.9% (inactive).

Consider `CCCCCCCCCC[Si](C)(C)CCC(=O)N[C@@H](Cc1ccc(C)cc1)c1ccccc1`, for which the “activity, negative = inhibition” value was -12.4% (inactive). For `C=C(CC1(C(C)NP(=O)(c2ccccc2)c2ccccc2)CC1)c1ccccc1` (stereo not drawn), the AC50 is 3.98 µM (active). For the compound `CO[C@@H]([CH2][Hg])CN1C(=O)c2ccccc2S1(=O)=O.Cn1c(=O)c2nc[nH]c2n(C)c1=O`, the activity, negative = inhibition is 2.75% [at 11.4 µM] (inactive). On to `Cc1ccc(N=Nc2c(O)[nH]c(=O)[nH]c2=O)c([N+](=O)[O-])c1`, for which the “activity, negative = inhibition” value is 14.9% (inactive).

As to `CCCn1c(C)c(C(=O)c2cccc3ccccc23)c2ccccc21`, the “activity, negative = inhibition” value is -13.7% (inactive). `CCOP(=O)(OCC)c1nc(/C=C/c2ccccc2)oc1NCc1ccccc1`: the AC50 is 14.1 µM (active). `CC(C)CNC(=S)NC1CC2CCCC(C1)N2Cc1ccco1` (stereo not drawn): the activity, negative = inhibition was 2.91% [at 2.29 µM] (inactive). For `O=C(O)Cc1cccnc1C(=O)O`, the “activity, negative = inhibition” value is -4.82% (inactive).

Turning to `CCC1=C(C[C@H]2NCCc3ccccc32)C[C@@H]2c3cc(OC)c(OC)cc3CCN2C1`, the activity, negative = inhibition is -26.3% [at 11.4 µM] (inactive).

The values above are taken from PubChem BioAssay AID1851 (National Center for Advancing Translational Sciences (NCATS), 2009).
